The results in this text go back to PubChem BioAssay (NCI).

This is part of a sample that, as a whole, favours compounds with a hit. Of some 83,000 tested, about 20% had one in any assay.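 A percent growth of 40 corresponds to 60% growth inhibition; 0 means no net growth; -100 means all cells died. Active threshold: below 10.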 Calls of active or inactive are those of the source.

The assay concerns HCT-15 colon. Briefly: NCI-60 one-dose screen, 48 h (100 = growth as untreated, 0 = no growth, -100 = all killed). The settings on record: 10 µM unless noted.
Take `COc1ccc(NC(=O)c2sc3nc(C)c(C(O)c4ccc(OC)cc4)cc3c2N)cc1` (stereo not drawn): the growth is 16.3% (inactive). For the compound `N#Cc1c(NC(=O)c2cccc(Br)c2)sc2c1CCCC2`, the growth was 45.8% (inactive). In the case of `Clc1ccc(C2CC(c3cccc(Nc4ccncc4)c3)=NN2c2ccccc2)cc1` (stereo not drawn), the growth was -48.4% (active). Take `O=C(OCc1nc2nc(Cl)nc(N3CCOCC3)c2[nH]1)n1ccnc1`: the growth was -35.2% (active). The same measure for `CC(=O)O[C@]1(C(C)=O)CC[C@H]2[C@@H]3C=C(Cl)C4=CC(=O)CC[C@]4(C)[C@H]3CC[C@@]21C`: 102% (inactive); for `CC(=O)c1c[nH]c2ccc(-c3ccnc(Nc4ccc(NC(=O)C5CCCC5)c(CN5CCOCC5)c4)n3)cc12`: -21.9% (active); for `O=C(N/N=C/c1cccnc1)c1ccccc1Nc1cccc(C(F)(F)F)c1`: 71.7% (inactive).

Turning to `CN1CCN(CCCOc2ccc3ncnc(Nc4ccc(Oc5cccc(C(F)(F)F)c5)c(Cl)c4)c3c2)CC1`, the growth was -55.7% (active). Take `CN(C)Cc1c(-c2ccccc2)[nH]c2ccccc12`: the growth is 93.6% (inactive). For `O=C(OC(OC(=O)c1cc(Cl)cc(Cl)c1)c1cccc2ccccc12)c1ccccc1` (stereo not drawn), the growth was 106% (inactive). On to `CCC(C)C(N)C(=O)NNc1n[nH]c(=S)n1N` (stereo not drawn), for which the growth is 103% (inactive). As for `CC[C@H](C)[C@@H]1NC(=O)[C@H](Cc2ccc(O)cc2)N(C)C(=O)[C@H](Cc2ccccc2)NC(=O)CN(C)C(=O)[C@@H]2CCCN2C(=O)[C@@H](Cc2ccccc2)N(C)C(=O)[C@H](CC(C)C)NC1=O`, the growth is 41.5% (inactive). With `C#CC(=O)Nc1cccc(Nc2nc3c(c(NCc4ccccc4)n2)CCCC3)c1`, the growth was -64.8% (active).
